Experimental findings from PubChem BioAssay AID504892 (The Scripps Research Institute Molecular Screening Center, 2011) are described below.

A word on the inhibition: it is the relative decrease from the control value, in per cent.

The assay addresses sn-1-specific diacylglycerol lipase ABHD11 (Homo sapiens) (UniProt Q8NFV4). Briefly: ABHD11 inhibitors, late-stage follow-up, gel-based ABPP, fluorescence, human isoform (AID 504892). The conditions noted are these: human ABHD11 proteome; at 20 µM (top of the series) unless noted.

A number with no mark means an inactive call. Active and inactive are the calls of the source. How the calls were made is not given here.

Chain of sn-1-specific diacylglycerol lipase ABHD11 (Homo sapiens) (Q8NFV4 whole entry, looked up, canonical isoform): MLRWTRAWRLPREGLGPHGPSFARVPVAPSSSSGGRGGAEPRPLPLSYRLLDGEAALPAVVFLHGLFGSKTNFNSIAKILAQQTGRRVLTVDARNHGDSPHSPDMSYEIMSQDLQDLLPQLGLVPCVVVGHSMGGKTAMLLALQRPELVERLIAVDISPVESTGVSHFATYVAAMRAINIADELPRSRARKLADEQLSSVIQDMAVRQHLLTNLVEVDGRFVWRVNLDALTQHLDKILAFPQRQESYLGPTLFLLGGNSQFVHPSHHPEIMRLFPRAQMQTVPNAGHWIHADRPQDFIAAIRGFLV

Regarding `CCC1CCCCN1C(=O)Oc1ccc([N+](=O)[O-])cc1` (configuration not stated), the inhibition is 0%.

Regarding `CCC1CCCCN1C(=O)n1ncc(C(O)(c2ccccc2)c2ccccc2)n1` (configuration not stated), the inhibition is 100% [at 0.15 µM] (active).
